Measured values published in PubChem BioAssay AID1508600 (Functional Genomics Laboratory (NCATS/FGL), 2020).
The campaign covered roughly 53,000 sequences. About 3,700 (7%) were called active. This is one part of a sample in which actives are shown more often than they occur. A number with no mark means an inactive call.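 Rule for the calls: active = gene knockdowns whose robust z-score for IL-1 alpha signal is at least 2 or at most -2, so actives lie on both sides; inactive = the rest.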

Assay: Components of the Cytosolic LPS Sensing Pathway: Gene Identification via Genome-wide siRNA Screen;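 note: robust z of the log signal after scaling to non-targeting control siRNA wells of the plate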
Conditions: RAW264.7 macrophages, IL-1a HTRF, actives lie on both sides, screened at 100 nM (by protocol), cells primed 5 h with Pam3CSK4 first
Procedure, shortened: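 Knockdown: 100 nM siRNA, 48h, RAW264.7. Stimulation: Pam3CSK4 5 h, then LipidA via TransIT-TKO 24 h. Output: supernatant IL-1a HTRF, negative-control-normalized, log robust z-score; viability by CellTiter-Glo.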

| Sequence | z-score |
| --- | --- |
| CGAGAAGGGUCAUAUGAGCTT against Rbp4 | -1.84 |
| GCAGCUAAGAAGACCACUATT against Zfp185 | 2.15 (active) |
| GGAUUAAACCUUUUAACCGTT against Emilin3 | -0.251 |
| GGGAAAGUCGAGCUUUUUCTT against Ifi44l | 0.0658 |
| GCGUGAUUGACAACUGGUUTT against Cphx1 | 0.236 |
| GGAAGGUACCAGGUGAUUGTT against Nmnat3 | -1.89 |
| GGCUAAUUCUCAAAGAGAUTT against Dnttip2 | -1.87 |
| GCUCCAUUAUGCCAGACUATT against Madcam1 | 0.8 |
| GGAAAUGAGCCAGGAUGGUTT against Cdca4 | 0.0601 |
| GGACUACAUGGAUGCCAUGTT against Prkrip1 | 0.482 |
| GGCCUAGCAAUUCUUGAGCTT against Gm5087 | -0.18 |
| GACAUACAAUCUCCUACAUTT against Olfr478 | 0.818 |
| CCCUAACUACUUCAUGAAUTT against Paip1 | -2.11 (active) |
| GCCCUCCAACCUCGAUAACTT against Shisa7 | 2.9 (active) |
| CCUUCAUUCUCAUUGGCAUTT against Olfr591 | -0.163 |
| GCUCCUGAUCAAAUAAAGUTT against Ldhb | 0.279 |
| GCAAUUUAAGUUUAGGAGATT against Heatr1 | -0.215 |
| GGAAAAGGAAACCCAGAGCTT against Tdg | -2.4 (active) |
| GGGCGACACAAGGUUUUUGTT against Kif3a | 2.61 (active) |
| GCUAGACCUCACUGUUUUUTT against Sprr2i | 1.03 |
| GACCUUCGUUAGCAUUACGTT against Pfn1 | 0.65 |
| GCAAAACUGUGUCAGUAUCTT against Slco5a1 | 0.901 |
| GGUCUGUCUCGUCUACAAUTT against Gstm1 | 2.98 (active) |

| Sequence | z-score |
| --- | --- |
| CCAAGAUUAACCAUAACACTT against Mrpl50 | 0.017 |
| GGUAGUUGUUCUAUGUUUUTT against Olfr967 | -1.07 |
| GUUUUGGAUUCCUCUGUCATT against Olfr1097 | -1.69 |
| GGACACUUUACAGUGAUUGTT against Skint4 | 1.1 |
| GGAGGUGGUGUUUAUACCATT against Scrn2 | 0.728 |
| CCUGGUACAAGGAACCAGUTT against Zim1 | 0.285 |
| GGGAAAGUUUUGUUCUGUATT against Ezr | 0.31 |
| GGCAAGGUCAAGGACACCATT against Tcp11 | -0.77 |
| GCACAAGCGAUGGGUUAACTT against Fkbp1a | -0.708 |
| GGAUAUUCCUGGACUGACATT against Rps6 | -0.996 |
| CCAGAGUUCUGGGAUUCCATT against Cyp2c66 | -0.948 |
| GCUUGUGUCACCUACGGAATT against Mterf2 | 0.944 |
| GGAAAUCGUGCGUGGCUACTT against Phpt1 | 1.57 |
| GGAAGAAGCAAAGAACUAUTT against Spg20 | 0.552 |
| GGCCUGUUUUGUACUUUUATT against Polr3gl | 0.149 |
| CGUGCUGGUAACGGAAUUGTT against Ptger2 | 2.29 (active) |
| GGUACUGGACCAAAUUGCUTT against Ppp1r15b | 2.26 (active) |
| UCAGGUCGCUGCUAAACUCTT against Ccdc57 | -1.26 |
| CCUCUGUCUGCUAAUAAGATT against R3hdm4 | 1.01 |
| GGACUGAGAACCAAAGCUGTT against D630044L22Rik | -3.15 (active) |
| CCAAUCCUCAACCUUGAAUTT against Ddx19a | 0.0508 |
| GGAGAAGAAAGCAAAAACCTT against Ing1 | -2.11 (active) |
| GAAGGACACCCUUAUAUUUTT against Olfr1216 | 0.892 |

| Sequence | z-score |
| --- | --- |
| GGAAGGGUUUGUUUGUUUATT against Nkiras1 | 1.55 |
| GGAUUUCAAAAACCACGUGTT against Snx1 | 1.14 |
| GGUUAUUCUCAUUUCGGAUTT against Phospho1 | 1.53 |
| GGUUCUUUUUACUCAGUGGTT against Ankhd1 | -2.53 (active) |
| GGCACAAUUGAGGAGCGUATT against Ino80 | -1.27 |
| GGAGCUAGUAUGUUCAACATT against Ubqln1 | -0.942 |
| GGGAGAUAAAAAGUUAAGGTT against Bclaf1 | 1.38 |
| CAGAUCCAUCUCUUAAUGGTT against Olfr204 | 0.383 |
| GGAUGAGAAUGGCACCAGUTT against Prima1 | -1.4 |
| GGUAGAUGAUGAAAAACAATT against Erich3 | -2.02 (active) |
| GGCUUUUCUGGCUAUCCACTT against Anxa7 | -0.774 |
| GCUAUGACAGUUAUGCUACTT against Cirbp | 0.874 |
| GGUGUUCUGUAUCUUGUUCTT against Ndn | 0.572 |
| GCCUUACAACAAGCAACACTT against Esrp1 | -0.385 |
| GGAAGAAGACAUGCUCACUTT against Pcdhb8 | 1.07 |
| CCUGAUUCCAAAUGUGUUUTT against Sgcb | 0.158 |
| GGCUUACUUGAAGCAUUUATT against Plcb4 | 2.13 (active) |
| GCAAAUGGUGCAUACGUGATT against Slc35d1 | 0.211 |
| GGUGAAAGGAGCAAAUGAUTT against Fyco1 | -0.332 |
| GGCAAGGAGGAUGACAAAATT against Rnf113a2 | 0.416 |
| GGUGUUCUUGAGCUGUGAGTT against Igfbp7 | -2.32 (active) |
| GGUUGUUCACUAGGUCACUTT against Creg2 | 0.591 |
| GGAUCCAACAAAUGUUAUUTT against Ccdc92 | 2.06 (active) |
